Laboratory results reported in PubChem BioAssay AID588413 (Sanford-Burnham Center for Chemical Genomics, 2011).
The whole screen tested about 340,000 compounds, of which about 2,500 (0.74%) were called active. Shown is part of a subset that was picked to be rich in actives. A number with no mark means an inactive call.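 The calls were made as follows: active = inhibition above about 55% (limit read from the data); inactive = the rest.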

Assay: blockers of Gli reporter signaling – luciferase luminescence, Sufu-KO-LIGHT cells, uHTS, primary screen (AID 588413);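 also: 0% = DMSO-treated cells and 100% = wells with medium but no cells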
Conditions: Sufu-KO-LIGHT fibroblasts, at 5 µM, stronger effect = higher value

Structure (SMILES) | inhibition
CN(CC(=O)O)C(=O)c1ccccc1 | -17.4%
CC(C)c1ccc(C2C(C#N)=C(N)Oc3c2oc(CO)cc3=O)cc1 (stereo not given) | -0.24%
NC(=O)N1CCCC1C(=O)Nc1ccc(Cl)c(Cl)c1 (stereo not given) | 1.62%
CCC1([N+](=O)[O-])COC(c2ccc(C(C)C)cc2)OC1 (stereo not given) | -31.9%
CC(=O)Nc1ccc(S(=O)(=O)N(C)c2nc3ccccc3nc2Cl)cc1 | 1.9%
CC(C)N(C(=O)CN1CCN(S(=O)(=O)c2ccc(Br)s2)CC1)C(C)C | -1.96%
C=CCc1c(C)nc2cc(-c3ccccc3)[nH]n2c1=O | 27.4%
CCOc1ccc(/C=C(/C#N)c2nnc(N3CCOCC3)n2-c2ccccc2)cc1OC | 4.23%
O=C(c1ccccc1)c1ccc2nc(N3CCCCC3)c3nncn3c2c1 | 6.66%
CCCCN(C(=O)c1ccc(S(=O)(=O)N2CCOCC2)cc1)C1CCS(=O)(=O)C1 (stereo not given) | 0.87%
CCc1cc2cc(OC)ccc2nc1SCC(=O)Nc1cc(OC)c(OC)cc1C(=O)O | -8.77%
Cc1nnc(N/N=C/c2ccccn2)[nH]c1=O | 62.7% (active)
NC(=O)C1CCN(C(=O)c2cc(S(=O)(=O)N3CCN(c4ccccc4)CC3)ccc2Cl)CC1 | 3.01%
COc1cccc(NC(=O)COC(=O)CCOc2ccccc2OC)c1 | -1.81%
CCOC(=O)c1cnc(-n2nc(C)cc2C)nc1NNc1cc(C)nc(-c2ccccc2)n1 | 80% (active)
COc1ccccc1CN1CCN(C(c2ccccc2)c2ccccc2)CC1 | 25.4%
CCC(Cc1ccccc1)NC(=O)C1CCCCC1 (stereo not given) | 63.1% (active)
O=C(CS(=O)(=O)c1cn(Cc2cccc(F)c2)c2ccccc12)N1CCCCC1 | 9.01%
Cc1ccc(NC(=O)c2cccc(S(=O)(=O)N3CCCc4ccccc43)c2)nc1 | -3.22%
COCOc1cc(O)c(C(=O)/C=C/c2ccc(OCOC)c(OCOC)c2)c(OCOC)c1 | 3.02%

Structure (SMILES) | inhibition
CC(=O)NCC(=O)N(C)C(C(=O)Nc1ccc2c(c1)OCCO2)c1ccccc1 (stereo not given) | -14.5%
CCOC(=O)C1=C(C)c2ccccc2OC1(C)C(=O)OCC (stereo not given) | -1.26%
Cc1ccc(S(=O)(=O)N(C)C)cc1NC(=O)c1ccc(-n2cncn2)c([N+](=O)[O-])c1 | 5.99%
CC(NC(=O)C1CCC(CNc2c(N3CCOCC3)c(=O)c2=O)CC1)c1ccccc1 (stereo not given) | -5.64%
COc1ccccc1CNC(=O)C1CCN(S(C)(=O)=O)CC1 | -3.13%
Cc1cc(C)c(C=NNc2nc3c([nH]2)c(=O)n(C)c(=O)n3C)c(C)c1 | 1.9%
COc1ccc(C(=O)NC2CC(C)(C)Cc3c2cnn3-c2ccccc2)c(OC)c1 (stereo not given) | 14%
CCOc1ccc(NC(=S)N2CCCCCC2)cc1 | -2.25%
Nc1ccc(C(=O)N2CCN(S(=O)(=O)c3ccc(Cl)cc3)CC2)cc1[N+](=O)[O-] | 98.7% (active)
COc1ccc(Cc2nnc(SC)[nH]c2=O)cc1 | -8.83%
COc1ccc(CCNc2ncnc3c2nnn3Cc2ccccc2)cc1 | 4.12%
COCCCNC(=O)Cn1cc(C(=O)C2CC2)c2ccccc21 | 5.8%
COc1ccc(CNc2c(CO)cnc3c2cnn3C)cc1 | 25.4%
CCOc1ccc(-n2c(O)c(/C=N/Nc3nc(C)cc(C)n3)c3ccccc3c2=O)cc1 | 61.7% (active)
O=C1[C@@H](c2ccccc2)[C@@H](c2ccccc2)N1c1cccnc1 | 7.59%
CCC(NC(=O)C1CCCC1)c1ccc(C)cc1 (stereo not given) | -10.2%
CCCOc1ccc(Cn2c(O)cc(=O)[nH]c2=O)cc1 | 9.29%
Cc1ccc(S(=O)(=O)c2nc(-c3cccs3)oc2NCc2cccnc2)cc1 | 3.04%
Cc1ccc(-c2ccc(=O)n(CC(=O)NCCCN3CCCCC3)n2)cc1 | 5.01%
NS(=O)(=O)c1cc(Cl)c(Cl)c(S(N)(=O)=O)c1 | -6.05%

Structure (SMILES) | inhibition
CNc1ccc(SC#N)cc1 | 60.3% (active)
Cc1ccc(NC(=O)c2sccc2C)cc1[N+](=O)[O-] | -30.3%
COc1ccc(Cl)cc1S(=O)(=O)N1CCN(CC(=O)C(C)(C)C)CC1 | -2.82%
COc1ccc(C(=O)NC2CCCc3c2cnn3-c2cccc(C)c2C)c(OC)n1 (stereo not given) | 57% (active)
COc1cccc2cc(C(N)=O)/c(=N\NC(=O)c3ccccc3)oc12 | 61.3% (active)
O=C(O)C1CC(=O)N(Cc2cccnc2)C1 (stereo not given) | -11.1%
CCC(=O)N1CCc2cc(Br)c(S(=O)(=O)NCCN3CCCCC3CC)cc21 (stereo not given) | -20.7%
COc1ccc(OC)c(CN2C(=O)CCC2(C)C(=O)NC2CCCCCC2)c1 (stereo not given) | 23.4%
CN(C)C(=O)COC(=O)c1cccc(S(=O)(=O)N2CC3(C)CC2CC(C)(C)C3)c1 (stereo not given) | 0.32%
O=[N+]([O-])c1ccc(C=NN=Cc2ccc([N+](=O)[O-])cc2)cc1 | -0.85%
CCc1ccc[n+](-c2nc([O-])sc2C=O)c1 | 6.64%
COc1cc(C(F)(F)F)nc2c(Br)c(C(C)(C)C)nn12 | 4.44%
COc1cc(/C=N/NC(=O)c2cc(-c3ccccc3C)nc3ccccc23)cc(OC)c1O | 3.09%
COc1ccc(N2C(=O)/C(=C\c3ccco3)N=C2SCC(N)=O)cc1Cl | 5.71%
Cc1cc([N+](=O)[O-])ccc1NCc1cccc([N+](=O)[O-])c1 | 8.75%
Cc1cc(=O)oc2cc(OCC(=O)N3CCN(c4ccc(F)cc4)CC3)c(Cl)cc12 | 6.77%
Oc1ccc(/C=N/Nc2ccc(C(F)(F)F)cn2)cc1O | 75.1% (active)
CCc1nc2sc3c(Cl)ncnc3c2c2c1CCCC2 | -1.03%
Cc1ccc(O)c(NC(=O)COc2cc(C)ccc2C)c1 | 63.9% (active)
O=C(/C=C/c1ccc([N+](=O)[O-])o1)NNC(=O)c1ccc(F)cc1 | 67.6% (active)
